Some of the results follow. Values without a mark were called inactive. No stated cut-off is given here; in the data, active means response above about 24%; inactive means the rest.
Assay: V-ATPase regulators in yeast, one dose – S. cerevisiae, pH-sensitive GFP, second cherry-pick, confirmation (AID 602197);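 further: plate controls were vehicle wells for no effect and positive control wells for full effect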
Conditions: S. cerevisiae pHLuorin cytosolic pH, V-ATPase proton transport; at 10 µM; stronger effect = higher value

| SMILES | response [%] |
| --- | --- |
| Cc1ccccc1N1C(=O)NC(=O)/C(=C\c2cc(C)n(C)c2C)C1=O | 1.24 |
| CC(=O)Nc1ccc(C(=O)C(Cc2ccccc2)N(C)C)cc1 (configuration not stated) | 2.66 |

— PubChem BioAssay AID602197 (NMMLSC, 2012)
